Source: paper PMC5540273 (PLoS ONE, 2017)

Experiments:
Settings in all cases: concentration: 1 μM,replicates: in singlicate; n = 1
[1] = tested on: T1, SNARK
T1 construct: gene NUAK2

[2] = tested on: SNRK
[3] = tested on: SRC
[4] = tested on: SRMS
[5] = tested on: SRPK1
[6] = tested on: SRPK2
[7] = tested on: STK16
[8] = tested on: STK33
[9] = tested on: STK39
[10] = tested on: SYK
[11] = tested on: SgK110
[12] = tested on: T2, TAK1
T2 construct: gene MAP3K7

[13] = tested on: TAOK1
[14] = tested on: TAOK2
[15] = tested on: TAOK3
[16] = tested on: TBK1
[17] = tested on: TEC
[18] = tested on: SRPK3
[19] = tested on: STK35
[20] = tested on: STK36
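Further: KINOMEscan kinase panel screen.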

Structure (SMILES)	%Inh [1] [%]	%Inh [2] [%]	%Inh [3] [%]	%Inh [4] [%]	%Inh [5] [%]	%Inh [6] [%]	%Inh [7] [%]	%Inh [8] [%]	%Inh [9] [%]	%Inh [10] [%]	%Inh [11] [%]	%Inh [12] [%]	%Inh [13] [%]	%Inh [14] [%]	%Inh [15] [%]	%Inh [16] [%]	%Inh [17] [%]	%Inh [18] [%]	%Inh [19] [%]	%Inh [20] [%]
C=CC(=O)Nc1cc2c(Nc3ccc(F)c(Cl)c3)ncnc2cc1OCCCN1CCOCC1 [GW781483]	0	14	71	0	4	32	0	8	22	6	0	20	0	0	0	0	39	–	–	–
CN(C)CC(O)COc1ccc(Nc2nccc(-c3cnn4nc(N5CCOCC5)ccc34)n2)cc1 (stereo not drawn) [GW767488]	93.6	31	5	100	76	8	98.7	54	79	4	0	63	59	34	37	58	7	80	5	56
Cc1n[nH]c2ccc(-c3cc(OC[C@@H](N)Cc4ccccc4)cnc3-c3ccoc3)cc12.O=C(O)C(F)(F)F.O=C(O)C(F)(F)F [GSK507358]	18	0	10	0	61	4	6	73	0	0	0	97.9	92.4	5	74	18	0	34	95.9	0
COc1ccc(C[C@@H](CN)NC(=O)c2cc(Br)c(-c3ccnc4[nH]ccc34)s2)cc1.Cl.Cl [GSK1389063]	98.2	0	36	0	86	0	55	99.2	16	39	85	75	87	27	60	1	0	28	14	0
CN(C)CCOc1ccc(-c2cc(-c3c[nH]nc3-c3ccccn3)ccn2)cc1 [GW835314]	19	80	20	0	0	0	75	0	0	26	0	26	23	0	0	18	13	19	0	47
Cc1ccc2c(-c3ccncc3)c(-c3ccc(F)cc3)nn2c1.Cl [GW461484]	4	0	7	5	0	17	8	14	21	26	0	70	0	0	0	21	0	0	0	53
Cc1ccc(-n2nc(C(C)(C)C)cc2NC(=O)Nc2ccc(OCCN3CCOCC3)c3ccccc23)cc1 [GW839464]	0	0	0	8	64	0	6	21	0	9	22	76	0	1	0	31	34	29	0	0
CNC(=O)c1ccccc1Sc1ccc2c(/C=C/c3ccccn3)n[nH]c2c1	77	9	4	0	82	12	12	0	0	5	0	15	0	0	0	36	0	21	25	24
C[C@@H](Oc1cc(-c2cnn(C3CCNCC3)c2)cnc1N)c1c(Cl)ccc(F)c1Cl	96.7	6	83	18	3	0	0	0	0	8	83	33	31	48	36	65	2	33	–	0
Cl.Cl.NC[C@H](CC1CCCCC1)NC(=O)c1cc(Br)c(-c2ccnc3[nH]ccc23)s1 [GSK1581427]	90.5	0	28	0	82	14	27	89	6	19	82	0	42	0	4	1	0	87	23	0
Cl.Oc1cc(-c2nc(-c3ccccc3)[nH]c2-c2ccncc2)ccc1Cl [SB-386023]	24	0	88	12	0	0	7	0	0	0	32	9	11	29	5	10	1	5	0	53
Cc1cc2cn[nH]c2cc1-c1cccc2c(N)c(C(N)=O)nnc12	62	11	17	35	49	14	0	0	47	20	0	69	83	37	39	47	94.9	34	0	0
NC(=O)c1cc(-c2ccccc2)cc2c(C3CCNCC3)c[nH]c12 [GSK301362]	91.8	0	0	0	58	0	8	0	15	34	0	0	95.8	28	90	12	24	0	49	3
Nc1nc(Nc2ccccc2)cc(-c2ccc3c(N)n[nH]c3c2)n1 [GSK2225749]	21	0	0	0	80	2	59	14	0	0	0	36	32	2	23	28	0	83	0	24
O=C(NCCNc1ccnc(NCc2ccc(F)cc2)n1)c1cc2ccccc2s1 [GSK1379944]	31	0	4	0	13	0	78	0	1	14	17	0	0	14	0	19	21	0	0	2
Cc1cc(C(=O)Nc2ccc(Oc3ccc4nc(NC(=O)C5CC5)cn4n3)cc2)nn1-c1ccccc1	0	0	34	0	8	33	18	0	7	22	0	0	0	1	0	57	37	30	0	0
CCN(CC)CCOc1ccc(Nc2ncc3cc(-c4c(Cl)cccc4Cl)c(=O)n(C)c3n2)cc1 [SB-601273]	92.6	7	100	90.8	50	70	53	62	60	89	84	65	99.1	99.4	99.9	42	89	9	98.8	99.5
C[C@H]1Oc2cc(cnc2N)-c2c(nn(C)c2C#N)CN(C)C(=O)c2ccc(F)cc21	0	0	43	0	9	0	0	8	0	38	21	0	0	13	0	33	0	12	1	12
Cl.Cl.NC[C@H](Cc1ccc(C(F)(F)F)cc1)NC(=O)c1cc(Br)c(-c2ccnc3[nH]ccc23)s1 [GSK1487252]	91.5	0	0	0	47	0	16	96.8	7	10	75	11	2	0	0	4	8	0	0	0
C[C@@H]1CCN(C(=O)CC#N)C[C@@H]1N(C)c1ncnc2[nH]ccc12	73	15	0	0	39	18	0	0	0	–	50	–	0	0	0	10	39	1	0	0
CCN(CC)CCCCNc1ncc2cc(-c3c(Cl)cccc3Cl)c(NC(=O)NC(C)(C)C)nc2n1	42	12	100	31	35	8	4	0	0	11	25	57	99.2	99.5	99.5	0	0	0	15	77
CC(C)Nc1cc(-c2ccc3c(N)n[nH]c3c2)nc(N)n1 [GSK2221681]	17	0	0	0	69	0	19	0	3	3	0	2	4	0	0	35	0	43	0	0
Cc1occc1-c1nc(N)c(OC[C@@H](N)Cc2c[nH]c3ccccc23)cc1-c1cc2c(C)n[nH]c2cn1 [GSK1660450]	96.9	0	95.6	0	71	0	3	84	4	0	0	97.2	99.6	89	99.6	6	0	56	28	67
O=C(NCCCN1CCOC1=O)c1cnc(NCc2cc(Cl)ccc2Cl)nc1NC1CCCC1	0	5	11	0	39	0	15	0	0	15	0	0	0	10	0	24	18	26	13	10
Cl.Cl.Nc1nc(-c2ccc3c(N)n[nH]c3c2)cc(N2CCCC(NC(=O)c3ccccc3)C2)n1 (stereo not drawn) [GSK2286775]	21	0	0	0	56	0	31	0	0	0	0	0	0	0	0	76	6	53	0	0
CC(C)N1C(=O)Cc2cc(Nc3ncc(C(F)(F)F)c(NCc4cccc(S(C)(=O)=O)c4)n3)ccc21	82	13	0	0	55	3	94.7	0	33	87	0	70	0	0	0	86	10	24	4	0
CCn1c(-c2nonc2N)nc2c(C#CC(C)(C)O)nc(OCCN)cc21.Cl.Cl [GSK902056]	11	0	0	0	0	7	0	0	17	0	0	0	0	0	0	0	1	17	0	0
